# Screens deposited in PubChem BioAssay by several laboratories.
# Only some compounds are listed: those with a hit (about 1.4% of all), similar ones and a draw of the others.
# MCL1 BIM primary: inhibitors of human MCL1 binding to BIM-BH3 peptide. GST-MCL1 / FITC-Bim-BH3 fluorescence polarization. inhibition, % at 10.9 µM. 320,000 compounds, 0.68% hits;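 active = inhibition above the mean inhibition of all tested compounds plus 3 SD, set per campaign, cut at about 40% in these data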;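 note: 0% = DMSO wells and 100% = unlabeled Bim-BH3 peptide control; higher means more loss of mP so more displacement of Bim peptide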
# eLon inh: E. coli protease La inhibition; inhibition, % at 7.94 µM; purified E. coli Lon protease, fluorescence polarization; 360,000 compounds, 0.42% hits; P0A9M0; AID 602123; in the data active = inhibition above about 13%, passing the limit was not always enough;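 note: 0% = enzyme with probe and DMSO and 100% = no enzyme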
# Bcl-xL primary: blocks human Bcl-xL binding to Bim BH3 peptide; Q07817; GST-Bcl-xL / FITC-Bim BH3 peptide fluorescence polarization; inhibition, % at 10.9 µM; 320,000 compounds, 0.7% hits; AID 2129;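 active = inhibition above the mean of all tested compounds plus 3 SD, cutoff set per campaign, cut at about 30% in these data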;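 note: 0% = DMSO wells and 100% = unlabeled Bim-BH3 peptide competitor; inhibitors lower millipolarization by displacing the labeled peptide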
# MEX-5 binding: C. elegans MEX-5 TCR-2 RNA binding activity | Q9XUB2 | MEX-5/FITC-TCR2 RNA binding, fluorescence polarization; active compounds read low | activity score (negative = inhibition of binding), % at 10 µM | 300,000 compounds, 0.38% hits | AID 1832;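 active = inhibition past about -25% in most replicates, and total fluorescence under double the plate's negative control median, limit read from the data; inconclusive = replicates evenly split on the limit, or fluorescence at least double controls; inactive = too little inhibition in most replicates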;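 note: 0% = DMSO and -100% = 5 µM competing unlabeled TCR2 RNA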
# Target sequence (Q9XUB2 whole entry, looked up): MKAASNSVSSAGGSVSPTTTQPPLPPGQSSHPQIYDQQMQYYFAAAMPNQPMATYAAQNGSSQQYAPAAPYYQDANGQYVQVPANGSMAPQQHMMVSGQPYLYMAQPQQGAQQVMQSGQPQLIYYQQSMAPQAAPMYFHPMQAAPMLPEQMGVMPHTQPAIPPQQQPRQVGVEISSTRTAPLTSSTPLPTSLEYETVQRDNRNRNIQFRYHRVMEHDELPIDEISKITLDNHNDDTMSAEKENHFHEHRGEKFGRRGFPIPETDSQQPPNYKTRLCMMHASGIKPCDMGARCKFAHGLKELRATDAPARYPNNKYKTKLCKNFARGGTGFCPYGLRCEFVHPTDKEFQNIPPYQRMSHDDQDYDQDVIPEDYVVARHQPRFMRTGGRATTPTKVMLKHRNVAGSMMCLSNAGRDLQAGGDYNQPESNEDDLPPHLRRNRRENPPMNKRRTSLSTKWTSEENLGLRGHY
# GLD-1 RNA inh: GLD-1-TGE RNA interaction inhibition (C. elegans); Q17339; purified GLD-1 + fluorescein TGE RNA, fluorescence polarization; inhibition, % at 5.96 µM; 320,000 compounds, 0.44% hits; AID 2280;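 active = percent inhibition above a per-plate cutoff, the plate mean of test compounds plus 3 SD, cut at about 30% in these data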;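 note: 0% = DMSO wells with GLD-1 and probe and 100% = wells lacking GLD-1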
# An asterisk follows results filed as active; ? = inconclusive; nt = no result shown.
SMILES,MCL1 BIM primary,eLon inh,Bcl-xL primary,MEX-5 binding,GLD-1 RNA inh
CN(C)c1ccc(/C=N/NC(=O)c2cnc3ccccc3c2)cc1,4,-6,7,-44*,-2
CC(NC(=O)C1CC1)c1ccc(-c2ccccc2)cc1 (stereo unspecified),6,-1,2,0,4
Cc1c2ccccc2nc2ccccc12,-1,-9,-2,0,-9
O=C(Nc1ccccc1Cl)c1cc(C2CCCN(C(=O)OCCF)C2)on1 (stereo unspecified),nt,-6,nt,nt,nt
CC(=O)Nc1ccc(NC(=O)C(C)OC(=O)C2CCCC2)cc1 (stereo unspecified),-11,-1,-19,0,-5
COc1cc(NC(=O)NS(=O)(=O)c2ccc(C)cc2)cc(OC)c1,1,8,3,1,-4
COc1cc2c(cc1OC)C(c1ccc(-c3ccc(Cl)cc3Cl)o1)=NCC2,2,-5,1,-36*,5
O=c1[nH]nc(CNc2ccc(C(F)(F)F)cc2)c2ccccc12,9,1,5,0,2
CC1CCC(C(C)C)C(NC(=O)c2ccncc2)C1 (stereo unspecified),nt,-3,nt,nt,nt
C=Cc1c(C)c2cc3[nH]c(cc4nc(cc5nc(cc1[nH]2)C(C)=C5CCC(=O)O)C(CCC(=O)O)=C4C)c(C)c3C=C,83*,1,29,-42*,19
Cc1cccc(C)c1OCc1cc(C(=O)N2CCC(C3CCCCC3)C2)no1 (stereo unspecified),-6,-1,0,2,4
COc1ccc(/C=C2\SC(=S)N(CCC(=O)NC3CCCC3)C2=O)cc1OC,-1,-2,2,-27*,6
CCc1nn(C)c2c(=O)c(=O)c2n(C)[nH]1,38,8,33*,-18,24
Cn1c(C(=O)NCCCN2CCOCC2)cc2c(=O)n(C)c3ccccc3c21,1,-3,3,-42*,1
O=C1c2cccc3c([N+](=O)[O-])ccc(c23)C(=O)N1c1nccs1,28,13,31*,-1,25
Cc1nc2ccccc2n1/N=C/c1ccc([N+](=O)[O-])s1,7,-16,32*,-76*,8
O=C(c1cc(-c2ccc(Cl)cc2)on1)N1CCCCCC1,-3,-5,2,-2,34*
CCOc1ccc(Cl)cc1-c1cc(C(=O)NC(C)C)[nH]n1,nt,4,nt,nt,nt
COc1ccc2c(c1)c(/C=C/c1cc[n+](C)cc1)cn2C,-72,-305,-31,?,58*
O=c1cc(-c2ccccc2Cl)oc2cccc(O)c12,6,0,8,1,4
Nc1cc2c(cc1[N+](=O)[O-])OCCO2,1,-2,-4,1,-5
CC1(C(=O)NCc2ccc(C(F)(F)F)cc2)CCN1Cc1ccc(-c2ccccc2)o1 (stereo unspecified),nt,-11,nt,nt,nt
CC(=O)[C@H]1[C@H](c2cccc(Cl)c2)C(C#N)(C#N)[C@@H]2c3ccccc3C=CN21,26,nt,31*,-3,34*
COc1cc(C2Nc3cccc4cccc(c34)N2)ccc1OC(C)=O,45*,-6,39*,-1,10
COc1ccc(C)cc1NC(=O)Cc1csc(NC(=O)Nc2ccccc2OC)n1,nt,1,nt,nt,nt
SMILES,MCL1 BIM primary,eLon inh,Bcl-xL primary,MEX-5 binding,GLD-1 RNA inh
CCN1C(=O)/C(=C\c2cccs2)C(C(=O)OC)=C1C,-3,-3,2,-78*,-5
COc1ccc(/C=C2\CCCc3c2nc2ccccc2c3C(=O)OCC(=O)c2c(N)n(C)c(=O)n(C)c2=O)cc1,39,nt,41*,0,101*
CC1(C(=O)NS(C)(=O)=O)CCN1C(=O)Cc1ccc(-c2ccccc2)cc1 (stereo unspecified),nt,-5,nt,nt,nt
O=C(NCCc1ccc(Cl)cc1)C1CCC(=O)N(C2CCCCCC2)C1 (stereo unspecified),2,-6,135*,-2,1
CC(=O)c1cc(NC(=O)c2ccc(Cl)cc2)c(=O)oc1/C=C/N(C)C,-103,-146,-69,-26*,-151
Cc1cccc(C(=O)NNC2=CC(=O)CC(C)(C)C2)c1O,16,3,17,2,30
Nc1c(N2CCCC2)cc(Cl)c2nonc12,34,4,50*,-1,5
CCOC1=C2[C@@H](CN(S(=O)(=O)c3ccc(C)cc3)[C@H]2c2cccc3ccccc23)[C@H]2C(=O)N(CC)C(=O)[C@H]2C1,nt,-1,nt,nt,nt
COc1ccccc1C(=O)N/C(=C/c1ccco1)C(=O)Nc1cccc(C(=O)O)c1,29,-25,31*,-6,14
COc1ccc(NC(=O)[C@@H]2[C@@H]3C(=O)N(C4CCCCC4)C(=O)[C@@H]3C3c4ccccc4C=CN32)cc1 (stereo partly specified),3,-48,8,5,-1
O=C1OCCC1Sc1nc2ccccc2c(=O)n1-c1ccc(F)cc1 (stereo unspecified),-5,0,1,-1,-2
O=C1CS/C(=N/N=C/c2cccs2)N1,-19,1,-13,-32*,-2
Cn1ccnc1Sc1nc2ccccc2nc1NS(=O)(=O)c1ccccc1,39,1,34*,-11,39*
CCOCCCNC1=C(Cl)C(=O)c2ccccc2C1=O,33,-7,34*,-4,-1
Cc1cccc(C(O)c2ncc(-c3ccc(C(F)(F)F)cc3)[nH]2)c1C (stereo unspecified),nt,-3,nt,nt,nt
CCn1c(C)cc(/C=C2/NC(=O)N(c3ccccc3)C2=O)c1C,39,-8,31*,0,19
Cc1ccc2c(c1)CC1(CN2C)C(=O)OC2(CCCCC2)OC1=O,6,5,33*,-2,5
O=[N+]([O-])c1ccc(/C=N/n2c(CO)nc3ccccc32)s1,28,-14,18,-35*,-9
CCOc1ccc(-c2nc(N)ncc2Oc2ccc(OC)cc2)c(O)c1,0,-2,4,-1,6
OC[C@@H]1CN(Cc2ccc(F)cc2)C[C@H](n2cnc3c(NCc4ccc(F)cc4)ncnc32)O1,nt,-6,nt,nt,nt
O=C1NC(=Nc2ccccc2Cl)S/C1=C\c1cc([N+](=O)[O-])ccc1O,-89,-309,-42,-40*,-36
COc1ccc(CC2=C(O)c3ccccc3C(=O)C2=O)cc1,14,6,3,0,0
CC(CCC(=O)NN)C1CCC2C3CCC4CC(O)CCC4(C)C3CCC12C (stereo unspecified),nt,-1,nt,nt,nt
CC1(C(=O)Nc2cccc3cccnc23)CCN1C(=O)Cc1ccc(Cl)cc1Cl (stereo unspecified),nt,10,nt,nt,nt
CN(Cc1ccon1)C(=O)CC1C(=O)NCCN1Cc1ccc(F)c(F)c1 (stereo unspecified),17,-1,13,0,12
C[C@@H]1ON(C)[C@H]2C[C@H]3c4[nH]c5ccc(-c6ccc7c(c6)OCO7)cc5c4CCN3C(=O)[C@@H]12,nt,-14,nt,nt,nt
